Several values for one entry are separate records, joined by “and”; a condition that tells them apart may be missing. Identical values can stand only once. Results filed as inconclusive are left out. Unmarked numbers belong to inactive results. The call rests on the fitted dose curve; in most records, active means well fitted inhibition curve with a large enough effect; inconclusive means small, poorly fitted or top-dose-only effect; inactive means flat fitted curve, though single readings scatter. Where a SMILES comes first, the peptide text is derived from it. Bridges are numbered along the chain shown (N, C = ends). [ ]: non-standard residue; d: D form. The star is where a group is joined. X1 = CC[C@@H](C)[C@@H](N)C1=N[C@H](C(=O)*)CS1; d(aIle) = CC[C@H](C)[C@@H](N)C(=O)O; dOrn = NCCC[C@@H](N)C(=O)O
test system: KB-3-1; test: Cytotoxic Profiling of Annotated Libraries Using Quantitative High-Throughput Screening (AID 1296008); settings: Five cell lines viability, CellTiter-Glo ATP luminescence, 48-72 h; max response: active compounds read low; further: nearly all actives have a fitted effect of over 60% in size
Procedure, shortened: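 Compounds were pin-transferred onto cells and incubated 48 or 72 hr at 37 degree Celsius, 95% humidity. CellTiter-Glo was added, plates sat 10 min at room temperature, then ATP-coupled luminescence was imaged as the viability read-out.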
On the % scale 0 is the no-effect control and ±100 the full control effect.

SMILES	max response
OCc1ccccc1	7.88%
CNC(=O)OCc1cccc(COC(=O)NC)n1	2.4%
OCl	19.8%
O=C(OC1C[C@@H]2CC3C[C@H](C1)N2CC3=O)c1c[nH]c2ccccc12 (stereo partly specified)	-14.8%
COc1ccc2c(c1)N(C[C@H](C)CN(C)C)c1ccccc1S2	-8.39%
O=C(O)[C@H]1CN(C/C=C/P(=O)(O)O)CCN1	9.65%
CC(CN1c2ccccc2Sc2cccnc21)N(C)C (stereo unspecified)	-2.53%
COc1c(O[C@@H]2O[C@H](CO)[C@@H](O)[C@H](O)[C@H]2O)cc2c(c1OC)-c1ccc(SC)c(=O)cc1[C@@H](NC(C)=O)CC2	48.2%
CC/C(=C(/CC)c1ccc(OP(=O)(O)O)cc1)c1ccc(OP(=O)(O)O)cc1	-7.92%
Cc1ccc(S(=O)(=O)O)cc1C	7.06%
O=P(O)(O)OC[C@H](O)CO	-16.7%
CC(C)(COP(=O)(O)OP(=O)(O)OC[C@H]1O[C@@H](n2cnc3c(N)ncnc32)[C@H](O)[C@@H]1OP(=O)(O)O)C(O)C(=O)NCCC(=O)NCCS (stereo partly specified)	7.71%
C=C1CC[C@H](O)CC1=C/C=C1\CCC[C@]2(C)[C@@H]([C@H](C)CCCC(C)(C)O)CC[C@@H]12	5.57%
CCOc1ccc(NC(=S)Nc2ccc(OCC)cc2)cc1	43.1%
O=C1NCCN1c1ncc([N+](=O)[O-])s1	1.83%
CC(C)[C@H](N)C(=O)OCC(CO)OCn1cnc2c(=O)[nH]c(N)nc21 (stereo partly specified)	3.14%
C[N+]1(C)[C@@H]2CC(OC(=O)C(O)(c3cccs3)c3cccs3)C[C@H]1[C@@H]1O[C@@H]12 (stereo partly specified)	-8.8%
CCC(=O)OC(OP(=O)(CCCCc1ccccc1)CC(=O)N1C[C@H](C2CCCCC2)C[C@H]1C(=O)O)C(C)C (stereo partly specified)	3.39%

SMILES	max response
CCCCC(=O)O[C@H]1CC[C@H]2[C@@H]3CCc4cc(O)ccc4[C@H]3CC[C@]12C	0.0537%
OCCN1CCN(CC/C=C2/c3ccccc3Sc3ccc(Cl)cc32)CC1	6.68%
O=C(O)[C@H]1C(=CCO)O[C@H]2CC(=O)N12	8.73%
COc1ccc2c(=O)c(C)c(-c3ccccc3)oc2c1CN(C)C	2.73%
CC(=O)O[C@@H]1CC2CCC1(C)C2(C)C (stereo partly specified)	-0.31%
NC(=O)c1cc[n+](CC2=C(C(=O)O)N3C(=O)[C@@H](NC(=O)C(c4ccccc4)S(=O)(=O)[O-])[C@H]3SC2)cc1 (stereo partly specified)	1.04%
ClC(Cl)Cl	3.29%
O=C1c2c(O)cccc2[C@H]([C@@H]2O[C@H](CO)[C@@H](O)[C@H](O)[C@H]2O)c2cc(CO)cc(O)c21	8.29%
CCC(Oc1ccccc1)C(=O)N[C@@H]1C(=O)N2[C@@H]1SC(C)(C)[C@@H]2C(=O)O (stereo partly specified)	9.51%
C[C@@H]1NC(=O)[C@@H](N)CNC(=O)[C@H](C2CCNC(N)=N2)NC(=O)/C(=C/NC(N)=O)NC(=O)[C@H](CNC(=O)C[C@@H](N)CCCN)NC1=O (stereo partly specified)	-2.35% and -9.97%
NC(N)=NCC1COC2(CCCCC2)O1 (stereo unspecified)	1.43%
CCCCCCCCCCCCCCCCCC(=O)OC[C@@H](O)[C@H]1OC[C@H](O)[C@H]1O	-10%
CC(C)Cc1ccc([C@@H](C)C(=O)NS(C)(=O)=O)cc1	3.61%
CO[C@@H]1[C@H](OC(=O)/C=C/C=C/C=C/C=C/C(=O)O)CC[C@]2(CO2)[C@H]1[C@@]1(C)O[C@@H]1CC=C(C)C	2%
CN(C)CCC=C1c2ccccc2C(C)(C)c2ccccc21	-19.1%
CC[C@@H](C)[C@@H](N)C1=N[C@H](C(=O)N[C@@H](CC(C)C)C(=O)N[C@@H](CCC(=O)O)C(=O)N[C@@H](C(=O)N[C@@H]2CCCCNC(=O)[C@@H](CC(N)=O)NC(=O)[C@@H](CC(=O)O)NC(=O)[C@@H](Cc3cnc[nH]3)NC(=O)[C@@H](Cc3ccccc3)NC(=O)[C@@H]([C@H](C)CC)NC(=O)[C@@H](CCCN)NC2=O)[C@@H](C)CC)CS1 (X1-LE[d(aIle)][dK][dOrn][dI][dF][dH][dD][dN]; lactam 4-C)	3.54% and -18.2%
CO[C@H]1O[C@@H]2O[C@@]3(C)CC[C@H]4[C@H](C)CC[C@@H]([C@H]1C)[C@@]24OO3	1.88%
C[Si](C)(C)O[Si](C)(C)C	-5.55%
